# Assay results from PubChem BioAssay AID2284117 (EPA ToxCast).
# Calls of active or inactive are those of the source. The calls were made as follows: active = hit-call score of the fitted dose curve at least 0.9, where 1 is the maximum; inactive = score below 0.9.
# Target: human PDE4A1A Phosphodiesterase, PDE4A (gene 5141) (UniProt P27815)
# Assay: ERF_FR_ENZ_hPDE4A: Eurofins (ERF) Enzymatic LeadHunter Assay for human PDE4A1A Phosphodiesterase
# Experimental: ERF_FR_ENZ_hPDE4A is a biochemical, single-readout assay that uses extracted gene-proteins in a cell-free assay. Measurements were taken 0.33 hour after chemical dosing in a 96-well plate. See PDE4A1A Human Phosphodiesterase Enzymatic Assay, Cerep.ERF_FR_ENZ_hPDE4A is an assay component calculated from the ERF_FR_ENZ_hPDE4A assay. It is designed to measure enzyme activity using a type of enzyme reporter as detected by scintillation counting with radiometry technology.Data from the assay component ERF_FR_ENZ_hPDE4A was analyzed at the assay endpoint, ERF_FR_ENZ_hPDE4A, in the positive analysis fitting direction relative to DMSO as the negative control and baseline of activity. Using a type of enzyme reporter, loss-of-signal activity can be used to understand changes in enzymatic activity as they relate to gene PDE4A. To generalize the intended target to other relatable targets, this assay endpoint is annotated to the phosphodiesterase intended target family, where the subfamily is cyclic nucleotide signaling.
# Human cells are incubated for 10 minutes at room temprature with [3H]cAMP + cAMP (0.5uM) as sunstrate and Nitrendipine as control inhibitor. Test Sample Requirements: Minimum for 1) Screen: 60 ul of 10 mM stock -OR- 1 mg (pre-weighed) for 10 uM final testing. 2) Dose Response: 90 ul of 10 mM stock -OR- 1 mg (pre-weighed) for a top concentration at 10 uM.
# human PDE4A1A Phosphodiesterase, PDE4A (gene 5141), sequence (P27815 whole entry, looked up): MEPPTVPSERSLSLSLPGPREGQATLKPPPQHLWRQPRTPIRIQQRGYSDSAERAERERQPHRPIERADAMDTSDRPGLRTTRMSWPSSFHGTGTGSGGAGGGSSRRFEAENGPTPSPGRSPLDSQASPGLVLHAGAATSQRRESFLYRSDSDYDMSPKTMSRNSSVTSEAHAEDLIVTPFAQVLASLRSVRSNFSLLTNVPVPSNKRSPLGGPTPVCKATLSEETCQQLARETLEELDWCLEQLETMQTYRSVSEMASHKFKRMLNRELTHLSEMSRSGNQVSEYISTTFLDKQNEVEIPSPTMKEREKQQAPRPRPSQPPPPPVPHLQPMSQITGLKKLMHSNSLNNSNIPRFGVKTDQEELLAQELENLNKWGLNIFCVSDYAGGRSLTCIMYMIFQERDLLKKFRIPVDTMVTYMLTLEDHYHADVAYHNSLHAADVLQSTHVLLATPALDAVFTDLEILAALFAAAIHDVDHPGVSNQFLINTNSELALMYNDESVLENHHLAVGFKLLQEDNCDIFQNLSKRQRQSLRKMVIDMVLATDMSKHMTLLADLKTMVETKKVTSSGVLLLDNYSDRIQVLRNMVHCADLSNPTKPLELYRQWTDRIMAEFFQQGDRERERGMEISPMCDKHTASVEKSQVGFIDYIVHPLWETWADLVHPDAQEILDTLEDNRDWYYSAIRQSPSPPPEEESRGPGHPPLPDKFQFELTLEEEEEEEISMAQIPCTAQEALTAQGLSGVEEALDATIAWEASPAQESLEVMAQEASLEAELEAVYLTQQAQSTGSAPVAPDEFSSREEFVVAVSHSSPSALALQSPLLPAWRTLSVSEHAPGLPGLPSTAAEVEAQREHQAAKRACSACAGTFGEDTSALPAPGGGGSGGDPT
row,Compound,AC50
1,COc1cc(CCC(=O)CC(=O)CCc2ccc(O)c(OC)c2)ccc1O,2660 nM (active)
